# The other results are listed elsewhere or left out. Calls of active or inactive are those of the source. No stated cut-off is given here; in the data, active means inhibition above about 13%; inactive means the rest.
# Tested on: SARS coronavirus 3C-like protease (3CLpro)
# Assay: confirmation of SARS coronavirus 3C-like protease inhibitors, retest, confirmation, biochemical (AID 1879)
# Conditions: QFRET protease activity assay, at 6 µM, active compounds read high
row,SMILES,inhibition
1,C=C(C)COc1ccc(-c2n[nH]c(C)c2-c2ccccc2)c(O)c1,5.95% (inactive)
2,CC(C)c1ccc(N(C(=O)c2ccco2)C(C(=O)NC2CCCC2)c2cccnc2)cc1 (centres undefined),47.8% (active)
3,CCCCNC(=O)N(O)C1N(/N=C/c2ccc(N(C)C)cc2)C(=S)SC1(C)C (centres undefined),-0.44% (inactive)
4,Cc1cccc(C(=O)Nc2nnc(Cc3c[nH]c4ccccc34)s2)c1,5.81% (inactive)
5,Cc1cccc2c1N(CCOc1ccccc1)C(=O)C2=O,19.1% (active)
6,CCC(C)(C)NC(=O)C(c1ccc(O)cc1)N(C(=O)Cn1nnc2ccccc21)c1ccc(NC(C)=O)cc1 (centres undefined),25.6% (active)
7,C[C@@]12C(=O)N(c3cccc(Br)c3)C(=O)N1[C@H](c1ccc(Cl)cc1)[C@@H]1C(=O)N(C3CCCCC3)C(=O)[C@@H]12,15.9% (active)
8,COC(=O)c1cc(NC(=O)Cc2ccccc2[N+](=O)[O-])ccc1Cl,15% (active)
9,COC(=O)COc1cccc2c(=O)n(CC(=O)NCc3ccccc3)ccc12,5.39% (inactive)
10,O=C1C(=O)N(CC2COc3ccccc3O2)c2ccccc21 (centres undefined),23.1% (active)
11,Cc1ccc(OCC(=O)Nc2ccc(C(=O)O)cc2NC(=O)COc2ccc(C)c(C)c2)cc1C,8.89% (inactive)
12,CN1CCN(CC(=O)Nc2cccc([N+](=O)[O-])c2)CC1,1.01% (inactive)
13,O=C(NCc1ccccc1)c1ccc(S(=O)(=O)Nc2cccc(C(F)(F)F)c2)cc1,7.75% (inactive)
14,O=C(c1cc(=O)c2ccccc2o1)N1CCN(c2ccccc2)CC1,12.2% (inactive)
15,Cc1ccc(C(=O)NCCN2CCOCC2)cc1C,0.81% (inactive)
16,O=Cc1cn(Cc2ccccc2)nc1-c1cccnc1,47.9% (active)
17,COc1ccccc1N(C(=O)Cn1nnc2ccccc21)C(C(=O)NCc1ccco1)c1ccc(C)o1 (centres undefined),26.2% (active)
18,O=C(O)c1ccc(NC(=O)c2cn(-c3ccccc3)nc2-c2ccc(Cl)cc2)cc1,6.65% (inactive)
19,CC(=O)c1cc(-c2ccccc2)[nH]c1N1CCCC1,22.5% (active)

# Reference: PubChem BioAssay AID1879 (The Scripps Research Institute Molecular Screening Center, 2009)
